PfHsp40 yeast: rescue of PfHsp40-mediated yeast toxicity | growth rescue, % at 12.5 µM | S. cerevisiae expressing PfHsp40, growth rescue, ATP luminescence | hit rate 0.68% among 340,000; in the data active = growth rescue above about 28%, passing the limit was not always enough; inconclusive = no clear call, values can overlap the other calls;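 note: yeast W303a lacking pdr1 and pdr3 grown in galactose medium; growth measured after three days at 30 °C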
ugtP null kill: growth inhibition of S. aureus ugtP deletion strain. S. aureus RN4220 ugtP deletion, OD600 growth, 16 h. growth inhibition, % (no concentration beside the values). hit rate 0.54% among 330,000. AID 1259309; in the data active = growth inhibition above about 68%;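 note: plate controls were untreated wells for no effect and antibiotic for full effect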
PrP 5UTR inh: suppresses PrP 5' UTR mRNA reporter expression; cell-based PrP 5' UTR mRNA reporter, plate reader; inhibition, % (no concentration beside the values); hit rate 0.35% among 340,000; AID 488862; in the data active = inhibition above about 52%; note: 0 = median of the neutral control wells
BJeLR lethal: kills HRASV12-expressing BJeLR cells | inhibition, % (test concentration not listed) | hit rate 0.17% among 300,000 | BJeLR (HRASV12) viability, CellTiter-Glo ATP luminescence, 48 h; in the data active = inhibition above about 50%; inconclusive = no clear call, values can overlap the other calls
Y pestis TopoI: inhibitors of Yersinia pestis topoisomerase I; Y. pestis Topo-I cleavage product accumulation, plate reader; activity, % at 10 µM; hit rate 0.064% among 360,000; AID 504884; in the data active = activity above about 50%, passing the limit was not always enough; inconclusive = no clear call, values can overlap the other calls
RN4220 kill: kills Staphylococcus aureus RN4220. S. aureus RN4220 growth, OD600, 16 h. inhibition, % (test concentration not listed). hit rate 0.33% among 330,000; in the data active = inhibition above about 85%;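 note: plate controls were untreated cells for no effect and reference antibiotic for full effect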
The depositor's hits bear a star; u = inconclusive; x = not tested or not shown. An excerpt weighted towards active compounds, which were near 1.4% of everything screened.

SMILES	PfHsp40 yeast	ugtP null kill	PrP 5UTR inh	BJeLR lethal	Y pestis TopoI	RN4220 kill
O=[N+]([O-])c1cc(Cl)cc(C=Nn2cnnc2)c1O	x	18	x	x	x	3
O=C(O)/C=C/C(=O)c1ccc2c(c1)CCc1ccccc1-2	430*	x	-19	18	10	x
Cc1ccc(SCC(=O)NCCC2=CCCCC2)cc1	0	-3	-8	1	51*	3
O=C(CCCC(=O)Nc1cccc(Br)c1)NN=Cc1cc([N+](=O)[O-])ccc1O	x	79	x	x	x	88*
O=C(C=Cc1ccco1)Nc1ccccc1N1CCCCC1	x	0	x	x	x	3
c1cncc(CSc2ccc(-c3cccnc3)nn2)c1	0	4	-6	-12	17	7
CCCCCc1cc(O)c2c(C)cc(=O)oc2c1	56*	-24	-23	8	-3	-8
CCOC(=O)c1cc2ccc3ccccc3c2s1	1	88*	-47	-7	-7	12
Fc1ccccc1COc1ccc(Br)cc1CNCc1cccnc1	-2	-16	-10	5	18	1
O=C(NNC(=O)c1cc2ccccc2cc1O)Nc1ccccc1F	120*	-8	-25	-1	-16	7
CC=CC(=O)N1CC2(CC(c3cccc(NC(=O)COc4ccc(Cl)cc4)c3)=NO2)CC1C(N)=O (stereo not drawn)	x	6	x	x	x	4
CC(C)c1cc(-c2cc(C(=O)NCc3ccccc3)on2)nc(NCC2CC2)n1	387*	-4	-14	2	1	-13
CCCCN1CCC2C=CCC(C(=O)Nc3ccc(Cl)cc3Cl)C2C1=O (stereo not drawn)	x	8	x	x	x	5
CC(C)CC(NC(=O)OC(C)(C)C)C(=O)NC(CO)C(O)C1CC1C(=O)NC1CCCCC1 (stereo not drawn)	x	-3	x	x	x	6
CCCCCCc1ccc(N2CC(CCCCC)C(CC(=O)NCc3ccccc3)C2=O)cc1 (stereo not drawn)	x	-25	x	x	x	-5
CC(Oc1ccc(Cl)cc1)C(=O)NNC(=S)NC(=O)c1ccco1 (stereo not drawn)	68*	54	7	11	3	69
Cc1nc2ccccn2c1C(=O)N/N=C/c1ccc([N+](=O)[O-])o1	-1	x	-43	x	1	x
O=C1OCC(CO)(CO)N=C1NNc1ccc(Cl)c(Cl)c1	305*	2	-4	8	-10	0
O=C(O)c1ccc(NN=Cc2ccncc2)cc1	x	10	x	x	x	3
Cc1ccc(C(=O)CC(=O)c2cc(Cl)ccc2O)cc1	-1	99*	-47	1	-2	100*
COC(=O)c1c(NS(=O)(=O)c2ccc3ccccc3c2)sc2c1CCCC2	0	78	-17	4	-7	87*
COC(=O)C1=C(c2ccc(OC)c(OC)c2)CC2CCC1N2C(=O)NCCOc1ccccc1Cl (stereo not drawn)	x	-1	x	x	x	4
CC(C)(C)N1C(=O)C2C(c3ccc(Br)cc3)N3C(=O)N(c4cccc(Cl)c4)C(=O)[C@@]3(C)C2C1=O (stereo partly drawn)	x	5	x	x	x	4
COc1ccc(N2CCN(C(=O)c3ccc(Br)cc3)CC2)c([N+](=O)[O-])c1	0	12	-16	-6	-5	3
O=C(OCc1ccccc1)C(=C(O)c1ccccc1Br)c1ccc(-c2ccccc2)cn1	x	2	x	x	x	4
SMILES	PfHsp40 yeast	ugtP null kill	PrP 5UTR inh	BJeLR lethal	Y pestis TopoI	RN4220 kill
COc1cccc(NC(=O)C2CCCN2S(=O)(=O)c2cccc3cccnc23)c1 (stereo not drawn)	x	1	x	x	x	6
CCCCNc1c(-c2ccc(OC)c(Sc3ccc(OC)cc3)c2)nc2ccccn12	12	x	-1	1	2	x
CSc1ccc(S(=O)(=O)NC2CCCCCC2)cc1	67*	0	-50	-12	24	4
O=S1(=O)CCOCC(CC2CCCCC2)N1Cc1ccc(Cl)cc1 (stereo not drawn)	x	6	x	x	x	6
O=C(NC(=S)Nc1ccc(F)c(Cl)c1)C1CC1	3	13	-23	-3	7	-5
Cc1ccc(-c2nc3c(Cl)cc(Cl)cc3c(=O)n2O)cc1	u	99*	-5	-5	3	99*
COc1ccc(-c2cc(C3CCN(c4cc(Cl)nc(N)n4)CC3)[nH]n2)cc1	3	95*	5	9	37	-7
CCOC(=O)Cn1nc(-c2ccccc2)c2ccccc2c1=O	-1	5	-22	0	0	5
O=C1c2cc(Cl)ccc2-c2c(O)cc(Cl)cc21	-1	100*	-35	x	-33	100*
O=S1(=O)C=C(Sc2nc3cc(Cl)ccc3o2)c2ccccc21	1	91*	-31	30	3	42
C/C(C=NNC(=O)Cn1cncn1)=C/c1ccc(C(C)C)cc1	x	6	x	x	x	4
O=C(COc1ccc(Cl)cc1Cl)NNC(=S)NC(=O)c1ccco1	1	90*	-17	-2	4	93*
O=C1CC(N(CCc2ccccc2)C(=S)Nc2ccccc2)C(=O)N1c1ccc(Br)cc1 (stereo not drawn)	1	98*	-18	7	-11	98*
CCCCNc1c(-c2ccc(SC(C)CC)cc2)nc2cnccn12 (stereo not drawn)	860*	x	-8	x	25	x
Oc1c(Cl)c(Cl)c2ncccc2c1Cl	-1	5	-10	x	1	25
Cn1c(=O)c2nnn(N=C(c3ccccc3)C3CC3)c2n(C)c1=O	x	-4	x	x	x	2
COc1cc(NC(=O)COC(=O)CNC(=O)c2ccc(C)cc2)c(C)cc1[N+](=O)[O-]	86*	1	-9	-4	4	1
O=C(CSC1=NNC(c2ccccn2)S1)Nc1ccc(C(F)(F)F)cc1 (stereo not drawn)	3	-3	-12	-8	-6	0
CN(C)c1nc(SCc2ccccc2Cl)nc2c1CCCC2	155*	26	3	4	1	-10
Cc1ccc(OCC(=O)Nc2nc(-c3ccccn3)cs2)c(C)c1	54*	-3	-10	-3	12	25

Compound activity from PubChem BioAssay.
